Assay results reported in PubChem BioAssay (EPA / NIEHS).
Inconclusive results are not listed. Active and inactive are the calls of the source. How the source made its calls: active means hit-call score of the fitted dose curve at least 0.9, where 1 is the maximum; inconclusive means response in the unintended direction; inactive means score below 0.9.

Assay: ACEA_ER_80hr: ACEA Biosciences xCELLigence Real-Time Cell Analysis on Estrogen Receptor Agonism for Proliferation (AID 2282667)
Details: T47D proliferation, impedance (xCELLigence), 80 h
How it was run: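 T47D human breast cells were seeded on electrode plates, monitored overnight, then exposed continuously to compounds in eight-point 1:4 dilutions from 100 uM (max 0.5% DMSO). Impedance-based growth was read at 80 h, fitted upward relative to DMSO.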

Row | SMILES | outcome | AC50
1 | CC1=CC(C)C(C=O)C(C)C1 (configuration not stated) (tested in a mixture with another compound) | inactive | –
2 | CCCCCCCCCCCCN1CCOCC1 | inactive | –
3 | CC1COC(=O)O1 (configuration not stated) | inactive | –
4 | O=S(=O)(O)C(F)(F)C(F)(F)OC(F)(F)C(F)(F)F | inactive | –
5 | CCCCCCCCCO | inactive | –
6 | Nc1ccc(O)c(N)c1 | inactive | –
7 | C=C(C)C(=O)OCCOCCOC(=O)C(=C)C | inactive | –
8 | O=C(Nc1cccc(Cl)c1)OCC#CCCl | inactive | –
9 | CC(CCO)CC(C)(C)C (configuration not stated) | inactive | –
10 | CN1CCc2cccc3c2[C@H]1Cc1ccc(O)c(O)c1-3 | inactive | –
11 | NNC(=O)OCc1ccccc1 | inactive | –
12 | OC[C@@H](O)[C@H](O)[C@@H](O)[C@@H](O)CO | inactive | –
13 | Cc1ccccc1S | inactive | –
14 | CC/C=C\C#N | inactive | –
15 | CCCCCCCCCC(=O)OCC | inactive | –
16 | NS(=O)(=O)c1cc(C(=O)O)c(NCc2ccco2)cc1Cl | inactive | –
17 | CCCCOC(=O)C(C)OC(=O)CCC (configuration not stated) | inactive | –
18 | C=C(C)C(=O)OCCC[Si](OC)(OC)OC | inactive | –
19 | C/C=C(\C)C(=O)OC/C=C(\C)CCC=C(C)C | inactive | –

Row | SMILES | outcome | AC50
20 | CCCCOCCOC(=O)c1ccccc1C(=O)OCCOCCCC | inactive | –
21 | O=C1CCCCCCCCCCCC(=O)OCCO1 | inactive | –
22 | CCCCCCOc1ccc(O)cc1 | inactive | –
23 | CCO[Si](CCC#N)(OCC)OCC | inactive | –
24 | CC/C=C\CCOC(C)OCC (configuration not stated) | inactive | –
25 | CC(C)C(=O)c1ccccc1 | inactive | –
26 | C=CCOC(=O)/C=C\C(=O)OCC=C | inactive | –
27 | CCCCCCCCSCc1cc(C)c(O)c(CSCCCCCCCC)c1 | inactive | –
28 | CCC(C)(CCCC(C)C)OC(C)=O (configuration not stated) | inactive | –
29 | O=C(OCc1ccccc1)c1ccccc1O | inactive | –
30 | CC(C)Cc1ccccc1 | inactive | –
31 | COc1ccc2[nH]cc(CCNC(C)=O)c2c1 | inactive | –
32 | CCCCCCCCCCCCCC(=O)OCC | inactive | –
33 | COc1ccc(C(C)=O)cc1 | – | 0.0267 µM (active)
34 | ClCCOCCOCCCl | inactive | –
35 | CC(O)COCC(C)O (configuration not stated) | inactive | –
36 | O=Cc1ccccc1O | – | 10.7 µM (active)
37 | OCCN1CCOCC1 | inactive | –
